Assay outcomes as filed in PubChem BioAssay.
Hits are enriched below; roughly 1.4% of the tested compounds scored in any of these assays.
HSV augment – increases HSV replication in cells | HSV replication augmentation in cells, fold increase | maximum fold increase | actives 0.005% (n = 220,000) | AID 1956; in the data active = maximum fold increase above about 1.5; inconclusive = no clear call, values can overlap the other calls; tested in PC3 cells
V-ATPase pH – regulators of yeast V-ATPase proton transport. response, % at 10 µM. S. cerevisiae, pHLuorin cytosolic pH fluorescence. actives 0.37% (n = 350,000). AID 504577; in the data active = response mostly above about 7.3%, no sharp cut-off; inactive = mostly below about 5.4%; also: actives read high
zVAD death inh – blocks zVAD induced death of L929 cells; AID 1377; actives 0.38% (n = 220,000); L929 zVAD necroptosis rescue, ATP luminescence, 24 h; with zVAD 60 µM; viability rescue, % at 10 µM;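 active = activation, scaled between plate controls, above about 75%, limit read from the data; inactive = activation under that limit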
TNF necrop inh – blocks TNF-alpha induced death of Jurkat FADD-/- cells. Jurkat FADD-/- TNF necroptosis rescue, ATP luminescence, 24 h; 0 = TNF only, 100 = no-TNF cells. activation (protection from cell death), % at 10 µM. actives 0.068% (n = 220,000);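 active = activation, meaning protection from cell death, of at least 50% relative to plate controls; inactive = activation below 50%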;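 also: necroptosis triggered by 40 ng/mL TNF-alpha added together with compound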
Wee1 degr inh – blocks degradation of human Wee1 kinase; reporter increase, % at 5 µM; actives 1.2% (n = 220,000); P30291; HeLa Luc-Wee1K328M stability, luciferase luminescence; 100% = proteasome inhibitor MG132 effect;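 active = activation above the mean of all tested compounds plus 3 SD, set per screening run, cut at about 8.8% in these data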;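 also: cells exposed to compound for 20 h before luminescence read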
Target sequence (P30291 whole entry K328M): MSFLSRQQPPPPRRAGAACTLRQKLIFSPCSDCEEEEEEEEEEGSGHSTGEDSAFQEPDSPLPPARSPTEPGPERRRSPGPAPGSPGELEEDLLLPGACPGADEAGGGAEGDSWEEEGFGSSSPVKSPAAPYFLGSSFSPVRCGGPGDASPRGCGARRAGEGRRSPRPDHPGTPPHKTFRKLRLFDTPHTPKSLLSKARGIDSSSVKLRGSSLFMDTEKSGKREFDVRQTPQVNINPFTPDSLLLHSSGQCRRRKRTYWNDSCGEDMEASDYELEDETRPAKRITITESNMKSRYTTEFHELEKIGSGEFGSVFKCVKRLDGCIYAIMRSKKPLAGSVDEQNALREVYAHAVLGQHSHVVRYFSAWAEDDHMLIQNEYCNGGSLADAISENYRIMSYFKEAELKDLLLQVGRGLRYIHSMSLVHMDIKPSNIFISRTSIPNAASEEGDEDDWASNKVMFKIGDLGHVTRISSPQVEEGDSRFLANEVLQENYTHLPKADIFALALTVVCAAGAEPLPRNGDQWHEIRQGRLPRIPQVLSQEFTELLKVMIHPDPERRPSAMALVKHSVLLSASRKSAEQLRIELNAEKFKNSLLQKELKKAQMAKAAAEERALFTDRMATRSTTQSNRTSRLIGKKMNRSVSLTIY
Wee1 degr conf – human Wee1 degradation inhibition, confirmation; HeLa Luc-Wee1K328M degradation, luminescence; vehicle 0%, proteasome-blocked wells 100%; shares compounds with Wee1 degr inh; actives 4% (n = 1,100); activation, % at 5 µM; in the data active = activation above about 8.9%
Hits are given with their value; 0 = inactive; ? = inconclusive; - = no result given.

SMILES	HSV augment	V-ATPase pH	zVAD death inh	TNF necrop inh	Wee1 degr inh	Wee1 degr conf
COc1cccc(C2CC(C(F)(F)F)n3ncc(C(=O)NC(C)(C)C)c3N2)c1 (stereo not drawn)	0	0	0	0	0	-
CC(C)CCNC(=S)Nc1ccc2nc3n(c(=O)c2c1)CCCCC3	0	0	-	0	11	0
COc1ccc(/C=C/C(=O)Nc2cc(S(=O)(=O)N3CCOCC3)ccc2OC)cc1	-	0	-	-	-	-
O=C(c1ccc(N2CCOCC2)c([N+](=O)[O-])c1)N1CCN(Cc2ccccc2)CC1	-	0	-	-	-	-
Cc1cc(C)c(NC(=O)CCc2c(C)noc2C)c(C)c1	-	0	-	-	-	-
Cc1cccc2c(CC(=O)Nc3ccccc3)noc12	0	0	0	0	13.4	0
COc1cccc(C(=O)COC(=O)CCCC(=O)NC2CCCCC2)c1	-	0	-	-	-	-
O=C(N=C1SCC(=O)N1c1ccccc1)c1ccco1	?	0	0	0	0	-
CCc1ccc(/C=C/C(=O)C2C(=O)c3ccccc3C2=O)cc1	0	0	0	0	0	-
CCOC(=O)C1=C(COc2ccccc2)NC(=O)NC1c1ccc(Br)cc1 (stereo not drawn)	-	0	-	-	-	-
COC(=O)c1cc2n(n1)CCN(Cc1ccccc1Cl)C2=O	-	0	0	0	0	-
CCOC(=O)c1cnc2ccc(OC)cc2c1NCc1ccccc1	0	0	-	0	12.7	0
CN(c1ccccc1)S(=O)(=O)c1cccc(NC(=O)CCNC(=O)c2ccco2)c1	-	0	-	-	-	-
CCC(O)(CC)C(=O)N=Nc1c(O)[nH]c2ccccc12	0	0	0	0	11	0
O=C1CCCN1CCC12CC3CC(CC(C3)C1)C2	0	0	0	0	12	0
CCc1ccc(NC(=O)CN(CC(=O)Nc2ccc(CC)cc2)CC(C)O)cc1 (stereo not drawn)	-	0	-	-	-	-
COc1cc(OC)cc(C(=O)NCCc2cnc[nH]2)c1	-	0	-	-	-	-
O=C(/C=C/c1c(F)cccc1Cl)Nc1ncccn1	0	0	0	0	0	-
O=C(O)c1cc(-c2ccc(/C=N/N3C(=O)C4C5C=CC(CC5)C4C3=O)o2)ccc1Cl (stereo not drawn)	0	0	0	0	0	-
CCCCn1c(N)c(N(CC(C)C)C(=O)CC(NC(=O)c2ccccc2Cl)c2ccccc2)c(=O)[nH]c1=O (stereo not drawn)	-	0	-	-	-	-
O=S(=O)(/N=C(/Nc1ccccc1)C(F)(F)F)c1ccccc1	0	0	0	0	0	-
Cc1cc(/C=C(\C#N)C(=O)NC2CCCCCC2)c(C)n1C	0	0	0	0	28	0
Cn1c(C(=O)Nc2ccc3c(c2)OCCO3)cc2sccc21	0	0	0	0	16	0
O=[N+]([O-])c1ccc(NCc2ccc(Cl)cc2)nc1	0	0	0	0	0	-
Cc1cc2[nH]cnc2c([N+](=O)[O-])c1C	0	0	0	0	0	-
SMILES	HSV augment	V-ATPase pH	zVAD death inh	TNF necrop inh	Wee1 degr inh	Wee1 degr conf
Cc1ccc(C(=O)CSc2nc3ccccc3c(=O)[nH]2)cc1	0	0	0	0	20.5	0
COc1cc(C)ccc1OCCCCOc1ccccc1C(C)=O	0	0	0	0	16	0
CSCCC(NC(C)=O)C(=O)Oc1ccc2c3c(c(=O)oc2c1)CCCC3 (stereo not drawn)	0	0	0	0	0	-
COc1ccc(N2C(=O)C(CC(=O)Nc3ccccc3)N(CCc3ccc(OC)c(OC)c3)C2=O)cc1 (stereo not drawn)	0	0	0	0	0	-
COC(=O)c1cc(S(=O)(=O)N2CCN(c3cccc(C)c3C)CC2)c[nH]1	-	0	-	-	-	-
CN1CCN(C(=O)CN(c2ccccc2)S(=O)(=O)N(C)C)CC1	0	-	0	0	10.9	0
CC(C)CCNC(=O)c1cc(-c2ccncc2)nc2ccc(S(=O)(=O)N3CCOCC3)cc12	0	0	-	0	11.1	0
COc1ccc(C2CC(C(F)(F)F)n3ncc(C(=O)Nc4cccc(O)c4)c3N2)cc1OC (stereo not drawn)	0	0	0	0	13	0
CC12CCC(=O)N1C(C(=O)OCC(=O)Nc1ccc(Cl)c(Cl)c1)CS2 (stereo not drawn)	0	0	0	0	21	0
O=C(NCc1cccnc1)C(=O)NCC(c1ccco1)N1CCOCC1 (stereo not drawn)	0	0	0	0	0	-
c1ccc(-n2ncc3c(NCC4CCCO4)ncnc32)cc1 (stereo not drawn)	0	0	0	0	0	-
COc1ccc(OC)c(NC(=O)CSc2nc(N3CCOCC3)nc(N3CCOCC3)n2)c1	-	0	-	-	-	-
CCCCN(C(=O)c1cnccn1)c1c(N)n(CCC)c(=O)[nH]c1=O	-	0	-	-	-	-
Cc1ccccc1OCC(=O)OCn1nnc2ccccc2c1=O	0	0	0	0	12.5	0
CC(Nc1ccc2c(c1)OCCO2)C(=O)N1CCc2ccccc21 (stereo not drawn)	0	0	0	0	0	-
COc1ccccc1C(=O)OCC(=O)NC(=O)NC1CCCCC1	-	0	-	-	-	-
COc1ccccc1NC(=O)C(C)OC(=O)C1CCN(S(=O)(=O)c2ccc(C)c(C)c2)CC1 (stereo not drawn)	-	0	-	-	-	-
Cc1cc(NC(=O)COC(=O)C2CSC3(C)CCC(=O)N23)ccc1Br (stereo not drawn)	-	0	-	-	-	-
CCCOc1ccc(C(=O)CCN2CCN(C(=O)OCC)CC2)cc1	0	0	0	0	17	0
Cc1ccc(NC(=O)CSc2nnc(-c3cccs3)o2)cc1S(=O)(=O)N(C)C	0	-	0	0	21.4	0
COc1ccc(OCCC(=O)N2CCOCC2)cc1	0	0	0	0	12	0
N#Cc1c(C(F)(F)F)cc(C2CC2)[nH]c1=O	0	0	0	0	14.7	0
O=C(CCn1c(=O)oc2ccccc21)NCCC1=CCCCC1	0	0	0	0	17.3	0
Cc1cc(Cl)ccc1NC(=S)Nc1ccccn1	0	0	0	0	15.2	11.9
O=C(NCCSc1ccccc1)c1ccc(CN2CCOCC2)cc1	0	0	0	0	15.4	0
SMILES	HSV augment	V-ATPase pH	zVAD death inh	TNF necrop inh	Wee1 degr inh	Wee1 degr conf
CCOC(=O)c1ccc(NC(=S)Nc2cccc(C)n2)cc1	0	0	0	0	0	-
N#CCC(=O)Nc1ccc(C(=O)NCC2(N3CCOCC3)CCCCC2)cc1	-	0	-	-	-	-
COc1ccccc1CC(=O)Nc1ccc(-c2noc(COc3cccc(C)c3C)n2)cc1	0	0	0	0	11	0
CCOc1cc(C2C(C#N)=C(N)SC(N)=C2C#N)ccc1OCCN1CCOCC1	0	0	0	0	0	-
Cc1ccc(NC(=O)c2cccc(F)c2)cc1S(=O)(=O)N1CCCCCC1	0	0	0	0	14	0
CCS(=O)(=O)c1ccc(C(=O)NC2CC2)c(Cl)c1Cl	0	0	0	0	10.9	0
CCc1ccc(NC(=O)Nc2cccc(OC)c2)cc1	0	0	0	0	12.1	0
CC(C)N1CCC(N2CCN(Cc3ccc(Oc4ncccn4)cc3)CC2CCO)CC1 (stereo not drawn)	0	0	0	0	13	0
COc1ccc(CCN2C(=O)N(c3ccc(OC)cc3)C(=O)C2CC(=O)Nc2ccccc2)cc1 (stereo not drawn)	0	0	0	0	21	0
Cn1cnc2c1c(=O)n(Cc1ccc(Cl)cc1Cl)c(=O)n2C	-	0	-	-	-	-
